For 9 compounds, growth results are on record in PubChem BioAssay (NCI).

Some test systems named below: NCI-H23 lung; NCI-H226 lung; NCI-H322M lung; NCI-H460 lung; HOP-92 NSCLC; NCI-H522 lung; A549/ATCC NSCLC; 786-0 renal; COLO 205 colon; DU-145 prostate; K-562 leukemia; MALME-3M melanoma; MDA-MB-231 breast; SF-268 CNS; SF-295 CNS; SF-539 CNS; UACC-257 melanoma; M14 melanoma; RXF 393 renal; HOP-62 NSCLC.
Holding throughout (experiment): NCI-60 one-dose screen, 48 h (100 = growth as untreated, 0 = no growth, -100 = all killed)
Common to all, as to conditions: 10 µM

Each structure is given as a SMILES string. This is part of a sample that, as a whole, favours compounds with a hit. Of some 83,000 tested, about 20% had one in any assay.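 Plates (96-well) were seeded with cells, treated with compound at one concentration, and incubated for 48 hours before percent growth was determined.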 Values without a mark were called inactive. Active and inactive are the calls of the source. How the source made its calls: active means growth percent below 10; inactive means the rest.

Turning to `O=C(CSc1nnc(-c2c[nH]c3ccccc23)n1-c1ccccc1)Nc1ccc(C(=O)/C=C/c2ccc(Br)cc2)cc1`, the growth is 81.3% with NCI-H23 lung; 72.5% with NCI-H226 lung; 92.1% in the test on NCI-H322M lung; 104% with NCI-H460 lung; 89.4% with HOP-92 NSCLC; 76.3% in the test with NCI-H522 lung. For the same compound, the growth in the test with A549/ATCC NSCLC was 89.6%; in the test on 786-0 renal, 94.8%; in the test with COLO 205 colon, 108%; in the test with DU-145 prostate it was 96.4%; in the test on K-562 leukemia, 69.1%; with MALME-3M melanoma it was 98.5%. Moreover, the growth is 87.8% in the test with MDA-MB-231 breast; 67% with SF-268 CNS; 74.8% in the test with SF-295 CNS; 80.5% in the test on SF-539 CNS; 109% in the test with UACC-257 melanoma; 102% in the test on M14 melanoma.
In the case of `CO[C@@H]1CSS[C@H]1Cn1nc(-c2ccc(Oc3ccccc3)cc2)c2c(N)ncnc21`, the growth with NCI-H23 lung is 63.5%; with NCI-H226 lung, 24.7%; with NCI-H322M lung, 76.4%; in the test with NCI-H460 lung, 77.4%; with HOP-92 NSCLC it was 57.9%; in the test on NCI-H522 lung, 17.3%. Also, the growth in the test with A549/ATCC NSCLC was 45.7%; in the test with 786-0 renal it was 55.3%; in the test on DU-145 prostate, 73.5%; in the test on K-562 leukemia, 8.2% (active); with MALME-3M melanoma, 63.4%; with MDA-MB-231 breast, 72.6%. For the same compound, the growth in the test with RXF 393 renal is 35.5%; in the test on SF-268 CNS, 70%; with SF-295 CNS, 43.1%; in the test with SF-539 CNS it was 50%; in the test on UACC-257 melanoma, 40.8%; in the test on M14 melanoma, -64.2% (active).
With `NC(=Nc1ccc(OCCCCCCCCn2ccnn2)cc1)c1ccccc1`, the growth is 20.1% in the test on NCI-H23 lung; 60.3% with NCI-H322M lung; 18.2% in the test on HOP-62 NSCLC; 74.2% in the test with HOP-92 NSCLC; 24.4% in the test with A549/ATCC NSCLC; 45.7% in the test with 786-0 renal. The growth with DU-145 prostate was 26.7%; with MALME-3M melanoma it was 45.1%; in the test on MDA-MB-231 breast, 13.8%; in the test with SF-268 CNS, 72.4%; with SF-295 CNS it was 10.1%; with UACC-257 melanoma it was 50.8%. Further, in the test with M14 melanoma, the growth was 18.4%.
Turning to `O=S(=O)(Nc1ncccn1)c1ccc(-n2c(-c3ccccc3)nc(-c3ccccc3)c2-c2ccccc2)cc1`, the growth was 95.4% with NCI-H23 lung; 87.8% with NCI-H226 lung; 96.4% in the test on NCI-H322M lung; 88.1% in the test on NCI-H460 lung; 109% in the test with HOP-92 NSCLC; 94.4% in the test on NCI-H522 lung. Besides, the growth is 89.7% with A549/ATCC NSCLC; 88% with 786-0 renal; 130% in the test on COLO 205 colon; 101% with DU-145 prostate; 92.6% with K-562 leukemia; 111% with MALME-3M melanoma. In addition, the growth in the test with MDA-MB-231 breast is 87.7%; in the test on SF-268 CNS it was 85%; with SF-295 CNS, 65.9%; in the test with SF-539 CNS, 83.4%; in the test on UACC-257 melanoma, 118%; in the test on M14 melanoma it was 102%.
Regarding `Nc1cccnc1/C=N/NC(=S)NCCNC(=O)c1ccc(-n2nc(-c3ccccc3O)nc2-c2ccccc2O)cc1`, the growth in the test with NCI-H23 lung is -1.31% (active); in the test with NCI-H226 lung it was 2.65% (active); in the test on NCI-H322M lung it was 19.3%; with NCI-H460 lung it was 37.6%; in the test with HOP-92 NSCLC, -2.21% (active); in the test with NCI-H522 lung it was 4.39% (active). For the same compound, the growth with A549/ATCC NSCLC was 15%; in the test with 786-0 renal it was -1.51% (active); in the test on COLO 205 colon it was 15.1%; with DU-145 prostate, 27.9%; with K-562 leukemia, 7.44% (active); with MALME-3M melanoma it was 14.3%. Moreover, the growth with MDA-MB-231 breast was 19.8%; with RXF 393 renal, -10.6% (active); in the test with SF-268 CNS, 32.8%; in the test on SF-295 CNS it was -6.19% (active); in the test on SF-539 CNS, -23.2% (active); in the test with UACC-257 melanoma it was 7.34% (active). In addition, the growth in the test with M14 melanoma is -39% (active).
Take `CN1C(=O)N(C)C2SC(N/N=C/c3ccccc3F)=NC21` (configuration not stated): the growth in the test on NCI-H23 lung is 76.5%; with NCI-H226 lung, 92.4%; with NCI-H322M lung, 97.2%; in the test on NCI-H460 lung, 58.2%; with HOP-92 NSCLC it was 124%; in the test on NCI-H522 lung it was 46.1%. Besides, the growth in the test with A549/ATCC NSCLC is 63.1%; in the test with 786-0 renal, 68.7%; in the test on COLO 205 colon it was 100%; in the test with DU-145 prostate, 94.7%; with K-562 leukemia it was 17.2%; in the test with MALME-3M melanoma it was 59.4%. Further, the growth with MDA-MB-231 breast was 50.2%; in the test on SF-268 CNS, 78.7%; in the test on SF-295 CNS, 62%; in the test with SF-539 CNS, 54.3%; in the test with UACC-257 melanoma it was 82.7%; with M14 melanoma, 36.5%.
In the case of `C/C(=N\N=C\c1ccc(Cl)c([N+](=O)[O-])c1)c1ccc2c(c1)Nc1ccccc1S2`, the growth in the test with NCI-H23 lung was 18.2%; in the test with NCI-H226 lung it was -25.2% (active); in the test with NCI-H322M lung, 50%; with NCI-H460 lung it was 1.22% (active); in the test on HOP-92 NSCLC it was 32.6%; in the test with NCI-H522 lung it was 33.2%. For the same compound, the growth with A549/ATCC NSCLC is 60.2%; with 786-0 renal it was 52.1%; with COLO 205 colon, 32.1%; in the test with DU-145 prostate it was 28.1%; in the test with K-562 leukemia, 38.6%; in the test with MALME-3M melanoma it was -3.5% (active). For the same compound, the growth in the test on MDA-MB-231 breast was 32.4%; in the test with SF-268 CNS, 47.3%; in the test with SF-295 CNS, 42.7%; in the test on SF-539 CNS it was 12.8%; in the test on UACC-257 melanoma, 51.2%; with M14 melanoma, 62.6%.
In the case of `CN1CCN(c2ccc(Nc3nc(N4CCN(S(=O)(=O)c5ccc(F)cc5)CC4)c4sccc4n3)cc2)CC1`, the growth with NCI-H23 lung is -64.4% (active); in the test with NCI-H226 lung, -74.7% (active); with NCI-H322M lung, -88% (active); in the test with NCI-H460 lung it was -73% (active); in the test with HOP-92 NSCLC, -66.3% (active); with NCI-H522 lung, -86.4% (active). For the same compound, the growth was -48.9% (active) in the test on A549/ATCC NSCLC; -72.6% (active) in the test with 786-0 renal; -79.9% (active) with COLO 205 colon; -84% (active) in the test on DU-145 prostate; -97.9% (active) with MALME-3M melanoma; -94.6% (active) in the test with MDA-MB-231 breast. The growth in the test with RXF 393 renal was -89.1% (active); in the test with SF-268 CNS, -72.3% (active); in the test on SF-295 CNS, -88.5% (active); in the test with SF-539 CNS it was -100% (active); with UACC-257 melanoma, -86.1% (active); with M14 melanoma it was -56.9% (active).
As to `Cc1nc2c(cnn2-c2ccccc2)c(=O)n1-c1ccc(NC(=O)c2ccc(F)cc2)cc1`, the growth with NCI-H23 lung is 50.2%; in the test on NCI-H226 lung it was 56.2%; in the test on NCI-H322M lung, 86.1%; in the test with NCI-H460 lung, 54.4%; in the test on NCI-H522 lung, 63.9%; in the test on A549/ATCC NSCLC it was 54.6%. Also, the growth in the test on 786-0 renal was 82.5%; in the test with COLO 205 colon it was 62.3%; with DU-145 prostate, 80.7%; with K-562 leukemia, 27.2%; in the test on MALME-3M melanoma, 68.4%; with RXF 393 renal it was 79.1%. The growth with SF-268 CNS was 88.9%; in the test with SF-295 CNS, 39.6%; in the test on SF-539 CNS, 85.5%; with UACC-257 melanoma it was 31.8%; in the test with M14 melanoma, 62.9%.
